Here are results for 40 compounds from PubChem BioAssay (Tox21).

Inconclusive results are not listed. Some compounds were tested as several samples or in several runs, with calls that do not always agree. Activity calls are given as the source filed them. Calls come from the whole dose curve.
% is set by controls: 0 for no effect and ±100 for the full control effect; potency is the fitted concentration of half-maximal effect.

Sequence of Acetylcholinesterase (Homo sapiens) (P22303 whole entry, looked up): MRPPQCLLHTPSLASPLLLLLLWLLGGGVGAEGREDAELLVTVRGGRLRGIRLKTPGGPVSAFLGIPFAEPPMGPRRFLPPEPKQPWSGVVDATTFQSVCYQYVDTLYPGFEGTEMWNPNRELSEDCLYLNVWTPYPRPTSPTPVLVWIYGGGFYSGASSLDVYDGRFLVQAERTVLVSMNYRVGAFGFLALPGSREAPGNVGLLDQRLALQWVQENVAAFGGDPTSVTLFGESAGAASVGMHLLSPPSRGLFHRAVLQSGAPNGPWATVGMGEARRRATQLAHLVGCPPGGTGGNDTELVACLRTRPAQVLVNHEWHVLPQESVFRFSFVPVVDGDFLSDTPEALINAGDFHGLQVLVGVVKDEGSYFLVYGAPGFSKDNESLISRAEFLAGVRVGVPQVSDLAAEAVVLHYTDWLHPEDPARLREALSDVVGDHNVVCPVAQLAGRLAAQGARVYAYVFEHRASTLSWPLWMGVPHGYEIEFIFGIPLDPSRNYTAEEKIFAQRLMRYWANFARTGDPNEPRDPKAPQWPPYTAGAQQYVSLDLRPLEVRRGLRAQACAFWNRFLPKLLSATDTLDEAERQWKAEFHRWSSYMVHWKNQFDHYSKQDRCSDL

The target in the assay is Acetylcholinesterase (Homo sapiens) (UniProt P22303). Description: Acetylcholinesterase (AChE) small molecule antagonists: colormetric cell-based qHTS assay (AID 1347395). Note: nearly all actives have a fitted effect of over 30% in size. The following applies: SH-SY5Y cells AChE activity, colorimetric (Ellman); series mostly up to 115 µM; activity, negative = inhibition: at the top concentration. From the text:
National Center for Advancing Translational Sciences [NCATS]
Division of Preclinical Innovation [DPI]
U.S. Environmental Protection Agency [EPA]
National Institutes of Environmental Health Sciences [NIEHS]
National Toxicology Program [NTP]
U.S. Food and Drug Administration [FDA]
Acetylcholinesterase (AChE) is the primary cholinesterase in the body that hydrolyzes a key neurotransmitter, acetylcholine. Inhibition of AChE activity can lead to neurotoxicity. The known inhibitors include organophosphorous pesticides (OP), chemical warfare agents, drugs, and various phytochemicals.
A homogenous cell-based assay using the Amplite Colormetric acetylcholinesterase assay kit (AAT Bioquest, Sunnyvale, CA) was used to evaluate the chemicals in the Tox21 10K library that inhibit AChE activity. The assay uses 5, 5-dithiobis-(2-nitrobenzoic acid) (DTNB) to quantify the thiocholine produced from the hydrolysis of acetylthiocholine by AChE from the SH-SY5Y cells.
Tox21 Assay Protocol Summary:
For the cell-based AChE assay, 2,000 SH-SY5Y cells in 4 uL/well were dispensed into black, clear-bottom 1536-well plates using a Multidrop Combi dispenser (Thermo Scientific, MA). The assay plates were incubated overnight at 37 C to allow cells to attach to the wells, followed by the transfer of 23 nL of compound or DMSO (vehicle control) by a Pintool Station (Wako Automation, CA). The plates were incubated for 30 min at 37 C and 5% CO2, followed by the addition of 4 uL of detection cocktail solution (DTNB, acetylthiocholine) into each well using a Flying Reagent Dispenser (Beckman Coulter, CA) and then 90 min incubation at 37 C.
As for `CC1=C(C=O)C(C)(C)CC=C1`, the “activity, negative = inhibition” value was 1.53% (inactive).

For `CC1(C)C(=O)N(Cl)C(=O)N1Cl`, the Potency entry is “inactive”.

Regarding `COc1ccc(S(=O)(=O)N2C(=O)[C@@](c3ccccc3OC)(N3C[C@H](O)C[C@H]3C(=O)N(C)C)c3cc(Cl)ccc32)c(OC)c1`, the “activity, negative = inhibition” value is -3.92% (inactive).

In the case of `C[Si]1(C)O[Si](C)(C)O[Si](C)(C)O[Si](C)(C)O1`, the Potency result was “inactive”.

Regarding `CN(C)c1ccc(/C=C/c2ccc([N+](=O)[O-])cc2)cc1`, the activity, negative = inhibition is 3.64% [at 10.5 µM] (inactive).

Take `c1ccc2cnncc2c1`: the “activity, negative = inhibition” value is 1.45% (inactive).

Regarding `Clc1cccc(C(c2ccc3nc[nH]c3c2)n2ccnc2)c1` (stereo not given), the “activity, negative = inhibition” value is -5.33% [at 52.9 µM] (inactive).

`c1ccc(COCc2ccccc2)cc1`: the “activity, negative = inhibition” value was 0.554% (inactive).

With `CC(C(=O)O)c1cccc(Oc2ccccc2)c1` (stereo not given), the “activity, negative = inhibition” value is -3.2% [at 52.9 µM] (inactive).

Turning to `CN1C(C(=O)Nc2ccccn2)=C(O)c2sccc2S1(=O)=O`, the “activity, negative = inhibition” value was 0.924% [at 52.9 µM] (inactive).

As for `C[C@]12CCC(=O)C=C1CC[C@@H]1[C@@H]2[C@@H](O)C[C@@]2(C)[C@H]1CC[C@]2(O)C(=O)COC(=O)CCC(=O)O`, the “activity, negative = inhibition” value is 3.66% [at 52.9 µM] (inactive).

With `CCCCCCOc1cc(C)c(O)c(C)c1C`, the “activity, negative = inhibition” value was -4.31% (inactive).

`OC[C@@H](O)[C@@H](O)[C@H](O)[C@H](O)CO`: the Potency result is “inactive”.

For the compound `CC(C)c1ccc2ncccc2c1`, the “activity, negative = inhibition” value was 0.203% (inactive).

In the case of `COc1cc(-c2ccc(=O)[nH]n2)ccc1OC(F)F`, the “activity, negative = inhibition” value is -1.45% [at 52.9 µM] (inactive).

On to `CO[C@@H]1[C@@H](OC)[C@H](C)[C@@](O)(CC(=O)O)O[C@H]1[C@H](C)[C@H]1O[C@@]2(CC[C@@](C)([C@H]3CC[C@@](C)([C@@H]4O[C@@H]([C@H]5O[C@](C)(O)[C@H](C)C[C@@H]5C)C[C@@H]4OC4C[C@H](OC)[C@@H](OC)[C@H](C)O4)O3)O2)C[C@H](O)[C@H]1C` (stereo not given in full), for which the “activity, negative = inhibition” value was 0.705% [at 52.9 µM] (inactive).

With `O=C(OCC1(COC(=O)c2cccnc2)CCCC(COC(=O)c2cccnc2)(COC(=O)c2cccnc2)C1O)c1cccnc1`, the “activity, negative = inhibition” value was -3.49% [at 52.9 µM] (inactive).

`O=c1oc2cc(O)ccc2c2oc3cc(O)ccc3c12`: the “activity, negative = inhibition” value is 2.05% (inactive).

As to `CC(=O)CC(=O)Nc1ccc(S(=O)(=O)O)cc1`, the “activity, negative = inhibition” value is 1.26% (inactive).

For `CC(C=O)Cc1ccc(C(C)C)cc1` (stereo not given), the “activity, negative = inhibition” value is -1.68% (inactive).

With `C[C@@]12C(=O)OC(=O)[C@]1(C)C1CCC2O1`, the “activity, negative = inhibition” value is 1.35% [at 52.9 µM] (inactive).

In the case of `c1c[nH]cn1`, the Potency entry is “inactive”.

On to `Clc1ccc(Cl)c(Cl)c1Cl`, for which the Potency entry is “inactive”.

`C=C[Si](OC(C)=O)(OC(C)=O)OC(C)=O`: the “activity, negative = inhibition” value is -4.54% (inactive).

As to `CCCCCCCCCCN`, the Potency entry was “inactive”.

For the compound `C=CCCC=C`, the “activity, negative = inhibition” value was 0.0969% (inactive).

Take `CCCCCC[C@@H](O)C/C=C\CCCCCCCC(=O)OC`: the “activity, negative = inhibition” value is -2.39% (inactive).

For `C=C1C(=C/C=C2\CCC[C@]3(C)[C@@H]([C@H](C)/C=C/[C@@H](O)C4CC4)CC[C@@H]23)C[C@@H](O)C[C@@H]1O`, the “activity, negative = inhibition” value was 0% [at 52.9 µM] (inactive).

On to `CC(=O)NCCCS(=O)(=O)O`, for which the “activity, negative = inhibition” value was 0% [at 52.9 µM] (inactive).

With `Nc1ccncc1N`, the “activity, negative = inhibition” value was -3.87% [at 52.9 µM] (inactive).

With `CC(O)c1ccccc1` (stereo not given), the “activity, negative = inhibition” value is -0.614% (inactive).

With `O=C(O)c1ccccc1`, the Potency is 3.74 µM (active) and inactive.

Turning to `CCC(C)CO` (stereo not given), the Potency result is “inactive”.

For the compound `OC12N=C(c3ccccc3)SC1Cc1cc(Cl)ccc12` (stereo not given), the “activity, negative = inhibition” value is 0.0931% (inactive).

On to `CN=C(NC#N)Nc1ccc(C2=NNC(=O)CC2C)cc1` (stereo not given), for which the “activity, negative = inhibition” value was 2.05% [at 52.9 µM] (inactive).

With `O=S(=O)(O)c1cccc(S(=O)(=O)O)c1`, the “activity, negative = inhibition” value was 0.0559% (inactive).

Take `Oc1cn2c(n1)Nc1ccc(Cl)c(Cl)c1C2`: the activity, negative = inhibition is -9.64% [at 23.6 µM] (inactive).

`CC(C)(C)c1ccc(CCC=O)cc1`: the “activity, negative = inhibition” value was -6.46% (inactive).

`CCCC(=O)c1ccccc1`: the “activity, negative = inhibition” value was 0.841% (inactive).

Regarding `Cc1cc(Cl)c(C)cc1Cl`, the “activity, negative = inhibition” value was -4.21% (inactive).
